We go through 17 compounds from PubChem BioAssay AID651791 (National Center for Advancing Translational Sciences (NCATS), 2012).

A short description of the test: InCell qHTS Assay for Inhibitors of the mTORC1 Signaling Pathway in MEF (Tsc2-/-, p53-/-) Cells: Hit Validation.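 Further: phospho-S6 Ser235/236 signal normalized to propidium iodide cell count per well; nearly all actives have a fitted effect of over 75% in size.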 The conditions noted are these: phospho-rpS6 immunofluorescence, 24 h; activity change, negative = inhibition: at 38.3 µM (top of the series). In general terms: qHTS replaces the single test concentration by a dilution series.

Records with an inconclusive call do not appear. Calls of active or inactive are those of the source. The call rests on the fitted dose curve; in most records, active means well fitted inhibition curve with a large enough effect; inconclusive means small, poorly fitted or top-dose-only effect; inactive means no such curve, though single readings can be large or run the other way.
Potency means the concentration at half of the fitted maximal effect.

As for `CCCCN1C(=O)C(O)(CC(=O)c2ccc(CC)cc2)c2cc(Br)ccc21` (configuration not stated), the activity change, negative = inhibition is -23.7%.
Still for that read-out and setting: the value for `Cc1cccc(Oc2coc3cc(OCC(=O)NC4CCCCC4)ccc3c2=O)c1` was -100%; that for `Cc1ccc([C@H]2Nc3ccc(S(=O)(=O)Nc4cccc(Cl)c4C)cc3[C@H]3C=CC[C@H]32)cc1` was -100%.
As for `COc1ccc(-c2nc(CCNC(=O)c3c(F)cccc3Cl)cs2)cc1`, the activity change, negative = inhibition is -100%.
The same measure, in the same setting: the value for `Cc1ccccc1C(=O)N1CCN(CCc2ccccn2)CC1` was -100%; that for `Cc1n[nH]c(C)c1S(=O)(=O)N(CC(=O)Nc1ccc(C(F)(F)F)cc1)c1ccc(C(C)C)cc1` was -23.7%; that for `O=C(Nc1ccc(F)c(F)c1)c1ccc(F)c(S(=O)(=O)N2CCC3(CC2)OCCO3)c1` was -100%.
As to `COc1cccc(C(=O)CC2(O)C(=O)N(Cc3ccccc3)c3ccccc32)c1` (configuration not stated), the activity change, negative = inhibition is -100%.
Take `CCOCc1cc(CN2CCN(c3ccccc3OC)CC2)c(O)c2ncccc12`: the Potency was 2070 nM (active).
In the case of `Cc1c(Cl)cccc1NC(=O)c1oc2ccc(S(=O)(=O)N3CCC4(CC3)OCCO4)cc2c1C`, the activity change, negative = inhibition is -22.5%.
Still for that read-out and setting: then `COc1ccc(N2CCN(C(=O)C(C)n3nc(C)c4sc5ccccc5c4c3=O)CC2)cc1` (configuration not stated), with -100%; and `COc1cc2c(cc1OC)n(CC(=O)c1ccc(F)cc1)c(=O)n1nc(CCn3nc(C)cc3C)nc21`, with -100%; and `CCc1ccccc1NC(=O)CSCc1cnn(-c2ccccc2)c1-n1cccc1`, with -100%.
Take `CCCS(=O)(=O)c1ncc(Cl)c(C(=O)Nc2c(C(=O)Nc3ccccc3)oc3ccccc23)n1`: the Potency was 2330 nM (active).
`CCCCOc1ccc(Cn2c(=O)sc3ccccc32)cc1`: the activity change, negative = inhibition is -100%.
Same read-out and setting: then `COc1cc(Br)ccc1C1C(C(=O)Nc2ccc(C)cc2C)=C(C)Nc2nnnn21` (configuration not stated), with -100%; and `Cc1ccc(NC(=O)CSc2ccc(-c3ccccn3)nn2)cc1F`, with -100%.
